# Reference: PMC4336329 (PLoS ONE, 2015)
# The whole screen tested about 310,000 compounds, of which about 2,200 (0.71%) showed an effect of 50% or more. Effects have a minus sign here. The full list was thinned out, with strong results kept by preference.
# Biological target: human ether-à-go-go-related gene (hERG) potassium channel (human, UniProt Q12809)
# Test: primary screen, population patch clamp on CHO cells stably expressing hERG; higher = less effect of the substance
# Experimental: Briefly, Chinese hamster ovary (CHO) cells stably expressing the hERG channel were dislodged from tissue culture flasks and dispensed into PPC plates. […] During the recording, background leak currents were estimated by a 100 ms step to -80 mV from an initial holding potential of -70 mV and subtracted from the subsequent current measurement. The campaign was conducted in two phases using slight differences in recording protocol. In the first phase, the initial voltage pulse used a 100 ms step to -30 mV from a holding potential of -70 mV, a 2 s conditioning step to +25 mV, and a 2 s test step to -30 mV. During the second phase of the screen, the potential during the conditioning step was raised to +45 mV. In both phases of the campaign, a secondary voltage pulse was applied using the same parameters as the second phase initial pulse. The initial and secondary pulses were applied in the absence of compound, and upon application of 1 μM and 10 μM test concentrations. Small molecule effects on hERG current density were quantified by […].
# Sequence of human ether-à-go-go-related gene (hERG) potassium channel (Q12809 whole entry, looked up): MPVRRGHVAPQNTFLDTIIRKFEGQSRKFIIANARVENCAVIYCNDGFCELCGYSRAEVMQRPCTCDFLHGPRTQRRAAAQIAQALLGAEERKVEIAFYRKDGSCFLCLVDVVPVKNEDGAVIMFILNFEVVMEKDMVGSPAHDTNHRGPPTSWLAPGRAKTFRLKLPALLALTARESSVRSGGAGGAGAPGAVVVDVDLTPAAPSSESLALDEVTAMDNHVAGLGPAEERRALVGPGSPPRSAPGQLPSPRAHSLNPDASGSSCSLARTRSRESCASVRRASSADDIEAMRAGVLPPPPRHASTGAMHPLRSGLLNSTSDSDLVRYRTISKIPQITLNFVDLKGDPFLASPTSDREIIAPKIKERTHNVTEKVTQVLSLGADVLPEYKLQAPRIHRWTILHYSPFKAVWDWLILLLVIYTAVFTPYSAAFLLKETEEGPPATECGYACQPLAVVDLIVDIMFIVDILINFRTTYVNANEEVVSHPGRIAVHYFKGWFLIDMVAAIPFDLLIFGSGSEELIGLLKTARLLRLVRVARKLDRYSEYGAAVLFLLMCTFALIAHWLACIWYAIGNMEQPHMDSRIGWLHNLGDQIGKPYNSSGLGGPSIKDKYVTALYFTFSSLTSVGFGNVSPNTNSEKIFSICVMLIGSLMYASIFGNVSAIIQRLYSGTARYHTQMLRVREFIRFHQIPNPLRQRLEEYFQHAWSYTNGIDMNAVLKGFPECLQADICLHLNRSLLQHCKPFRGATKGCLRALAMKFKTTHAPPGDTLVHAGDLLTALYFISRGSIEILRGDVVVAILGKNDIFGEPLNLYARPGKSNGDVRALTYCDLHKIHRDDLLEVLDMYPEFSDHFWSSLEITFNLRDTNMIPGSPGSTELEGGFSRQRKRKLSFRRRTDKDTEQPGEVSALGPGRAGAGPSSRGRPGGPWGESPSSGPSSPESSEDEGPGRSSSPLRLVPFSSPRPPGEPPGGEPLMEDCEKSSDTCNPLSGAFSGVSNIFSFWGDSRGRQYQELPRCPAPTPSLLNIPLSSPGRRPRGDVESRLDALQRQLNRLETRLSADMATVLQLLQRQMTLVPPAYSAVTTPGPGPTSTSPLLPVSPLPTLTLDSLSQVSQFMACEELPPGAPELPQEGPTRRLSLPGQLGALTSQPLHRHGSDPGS
row,SMILES,"hERG current change (%, negative = inhibition) at 1uM"
1,CC(NC(=O)COC(=O)/C=C/c1ccco1)c1ccccc1 (centres unmarked),8.61%
2,CCOc1ccc(NC(=O)COc2ccc(C(=O)NCCc3ccccc3)cc2)cc1,3.64%
3,COc1ccccc1N1CCN(CCCCNC(=O)c2ccc3ccccc3c2)CC1.Cl,-75.8%
4,O=C(c1cc([N+](=O)[O-])ccc1N1CCCCC1)N1CCc2ccccc21,8.63%
5,c1ccc2c(c1)OCCOCCOCCOCCOCCOc1ccccc1OCCOCCOCCO2,-8.98%
6,O=[N+]([O-])c1ccc(C(O)CN2CCOCC2)cc1 (centres unmarked),18.6%
7,Cc1cccc(C(=O)Nc2ccccc2SCC2CSc3nc4ccccc4c(=O)n32)c1 (centres unmarked),-66.5%
8,COc1ccccc1C(=O)C1CCCN(Cc2cccc3nccnc23)C1 (centres unmarked),-45%
9,COC(=O)C(NC(C)=O)(Nc1ccc(Br)cn1)C(F)(F)F (centres unmarked),6.68%
10,O=C(N/C(=C/c1cn(-c2ccccc2)nc1-c1ccccc1)C(=O)N1CCOCC1)c1ccc(Cl)cc1Cl,24.2%
11,COc1ccc(Cl)cc1S(=O)(=O)Oc1ccc(NC(C)=O)cc1,-58.8%
12,O=C(NCc1ccco1)c1scc2c1OCCO2,6.64%
13,N=c1c(C(=O)NCc2ccccc2)cc2c(=O)n3ccccc3nc2n1Cc1ccco1,-75.5%
14,COc1ccc(N2CC(C(=O)N3CCC4(CC3)CC(=O)c3ccccc3O4)CC2=O)cc1 (centres unmarked),-34.8%
15,O=C(Nc1ccc2c(c1)C(=O)OC2)c1ccc(Cl)cc1Cl,3.09%
16,CCOc1ccccc1Nc1nc(N)nc(CSc2nncn2C)n1,9.75%
17,Cc1ccccc1Cn1c(=O)n(CCC(=O)NCc2ccc3c(c2)OCO3)c(=O)c2ccccc21,16.7%
18,CN(CCNC(=O)C1CCC(=O)N(Cc2ccc(Cl)cc2)C1)CCc1ccccc1 (centres unmarked),-50.5%
19,Cc1cccc(OCC(=O)Nc2ccc3c(c2)nc(CN2CCCCC2)n3C)c1.Cl,-3.37%
20,O=C(CCc1nc2ccccc2c(=O)[nH]1)N1CCN(C/C=C/c2ccccc2)CC1,-12.3%
21,COc1ccccc1N1CCN(CCCCOc2ccc(F)cc2)CC1.Cl,-71.5%

row,SMILES,"hERG current change (%, negative = inhibition) at 1uM"
1,CCOC(=O)CCc1c(C)c(C#N)c2nc3ccccc3n2c1-n1ccnc1C,-20.4%
2,Cc1ccc(-c2nn(-c3ccccc3)cc2/C=N/n2c(-c3cccs3)n[nH]c2=S)cc1,15%
3,Cc1ccc(C(OCC(O)CN2CCCCC2)c2ccccc2)cc1 (centres unmarked),-68.6%
4,C=C(C)c1cccc(C(C)(C)NC(=O)NC2CC(C)(C)NC(C)(C)C2)c1,7.67%
5,Cl.c1ccc(CN2C3=NCCCN3c3ccccc32)cc1,-29%
6,O=C(Oc1ccc(C(=S)N2CCOCC2)cc1)c1ccccc1,28.6%
7,O=C(CCc1ccccc1)Nc1ccnn1C1CCN(Cc2ccc(OCCO)cc2)CC1,-9.11%
8,CCCc1[nH]n(-c2ccc([N+](=O)[O-])cc2)c(=O)c1C=NCCc1ccc(OC)c(OC)c1,4.23%
9,O=C(NCCN1CCCCC1)c1cc(OCC(F)(F)F)ccc1OCC(F)(F)F,-17.2%
10,O=C(Nc1ccc2nc3n(c(=O)c2c1)CCCCC3)c1ccccc1[N+](=O)[O-],14.6%
11,O=C(NCc1cc([N+](=O)[O-])ccc1O)c1cccnc1Sc1ccc(Cl)cc1,16.3%
12,OCCC1CN(Cc2cccc3nccnc23)CCN1C1CCCC1 (centres unmarked),3.17%
13,CSc1ccc(NC(=O)NCCCN2CCC(Cc3ccccc3)CC2)cc1,-76%
14,CCCN(CC(=O)Nc1cc(C)on1)S(=O)(=O)c1cccc(C(F)(F)F)c1,11.3%
15,N=c1c(C(=O)NCCN2CCOCC2)cc2c(=O)n3ccccc3nc2n1CCCN1CCOCC1,13.2%
16,COC(=O)C1=CN(Cc2ccccc2)C=C(C(=O)OC)C1c1ccc(O)c(OC)c1,17.4%
17,N=c1c(C(=O)NCCc2ccccc2)cc2c(=O)n3ccccc3nc2n1Cc1ccco1,-67.5%
18,O=C(CN1CCCCC1)Nc1ccccc1Cl,13.9%
19,OCC1(CCCc2ccccc2)CCN(Cc2cc(F)ccc2F)CC1,-6.63%
20,Cc1cc2oc(=O)cc(CN3CCN(Cc4ccccc4)CC3)c2cc1O,-12.5%
